# Assay results reported in PubChem BioAssay (NCATS).
# Values without a mark were called inactive. Records with an inconclusive call do not appear. A call without a number means that no potency is given here. Activity calls are given as the source filed them. Unless noted, calls follow the shape of the dose curve; as a rule, active = well fitted curve in the direction sought with a large enough effect; inconclusive = small, poorly fitted or top-dose-only effect, or another doubt; inactive = no such curve, though single readings can be large; an effect the other way counts as inactive or inconclusive.
# Assays:
# [1] = Cell Viability - LYMP2-013 (AID 970); also: series mostly up to about 92 µM; nearly all actives have a fitted effect of over 55% in size
# Method in brief: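 CellTiter-Glo luminescence (cellular ATP) read after 30 min at RT. Cells: human lymphoblastoid line, 2500/well, 24 hr compound exposure at 37 C. Tetraoctylammonium bromide positive control; AC50 via standard Hill fit of qHTS titrations.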
# [2] = Cell Viability - LYMP2-019 (AID 973); also: nearly all actives have a fitted effect of over 55% in size
# Method in brief: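 qHTS, 1536-well; 2500 cells/well; 5 hr pre-incubation, 24 hr compound exposure, 37 C; CellTiter-Glo added, 30 min RT; luminescence read; AC50 via standard Hill equation.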
# [3] = Cell Viability - LYMP2-021 (AID 974);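 also: compound exposure lasts 24 hours at 37 °C; nearly all actives have a fitted effect of over 55% in size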
# Method in brief: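 ATP luminescence (CellTiter-Glo, 30 min RT) after 24 h compound exposure at 37 C; 2500 human lymphoblastoid cells/well, 5 h settle beforehand. Cytotoxicity = concentration-dependent ATP drop, AC50 by Hill fit.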
# [4] = Cell Viability - LYMP2-025 (AID 976); also: series mostly up to about 92 µM
# Method in brief: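 CellTiter-Glo luminescence (cellular ATP) after 24 h compound exposure at 37 C; LYMP2-025 human lymphoblastoid cells, 2500/well, complete medium. Tetraoctylammonium bromide positive control. AC50 by Hill equation fit of qHTS concentration-response.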
# [5] = Cell Viability - LYMP2-008 (AID 980); also: nearly all actives have a fitted effect of over 60% in size
# Method in brief: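 Luminescent ATP read-out (CellTiter-Glo, 30 min RT) after 24 hr compound exposure at 37 C of human lymphoblastoid cells in complete medium. Decrease in ATP taken as cytotoxicity; AC50 derived by standard Hill fit of qHTS concentration-response data.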
# [6] = Cell Viability - LYMP2-012 (AID 982);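 also: cellular ATP by luciferase luminescence where a drop means cytotoxicity; cells exposed to compound for one day before reading; nearly all actives have a fitted effect of over 55% in size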
# [7] = Cell Viability - LYMP2-014 (AID 983); also: series mostly up to about 92 µM; nearly all actives have a fitted effect of over 50% in size
# Method in brief: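 2500 cells/well, 5 hr 37 C; cpd 24 hr 37 C, complete medium; CellTiter-Glo 30 min RT, luminescence; ATP loss = toxicity; AC50 via Hill eqn; tetraoctylammonium bromide positive control.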
# [8] = Cell Viability - LYMP2-016 (AID 984)
# Method in brief: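 Acute toxicity in a Coriell human lymphoblastoid line is scored as loss of intracellular ATP over 24 h of treatment in complete medium. CellTiter-Glo signal is fitted across concentrations with the Hill equation to give AC50.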
# [9] = Cell Viability - LYMP2-018 (AID 985); also: nearly all actives have a fitted effect of over 50% in size
# Method in brief: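 2500 cells/well; 5 hr 37 C; cmpd 24 hr 37 C, complete medium; CellTiter-Glo 30 min RT; luminescence. Tetraoctylammonium bromide positive control. AC50 via Hill fit.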
# [10] = Cell Viability - LYMP1-002 - Assay at 24 hr (AID 993)
# Method in brief: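 CellTiter-Glo luminescence (intracellular ATP) after 24 h compound exposure, 37 C, in LYMP1-002 human lymphoblastoid cells; decreased ATP taken as cytotoxicity. AC50 from standard Hill fit of concentration-response curves.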
# [11] = target: Androgen receptor (Homo sapiens) (UniProt P10275); assay: qHTS assay for small molecule agonists of androgen receptor signaling (AID 588515; active = well fitted curve in the direction sought with a large enough effect in the signal ratio, with a control signal flat; the % refers to the signal ratio); details: AR-UAS-bla HEK293, beta-lactamase ratio, agonist 16 h; hits give high values
# Sequence of Androgen receptor (Homo sapiens) (P10275 whole entry, looked up): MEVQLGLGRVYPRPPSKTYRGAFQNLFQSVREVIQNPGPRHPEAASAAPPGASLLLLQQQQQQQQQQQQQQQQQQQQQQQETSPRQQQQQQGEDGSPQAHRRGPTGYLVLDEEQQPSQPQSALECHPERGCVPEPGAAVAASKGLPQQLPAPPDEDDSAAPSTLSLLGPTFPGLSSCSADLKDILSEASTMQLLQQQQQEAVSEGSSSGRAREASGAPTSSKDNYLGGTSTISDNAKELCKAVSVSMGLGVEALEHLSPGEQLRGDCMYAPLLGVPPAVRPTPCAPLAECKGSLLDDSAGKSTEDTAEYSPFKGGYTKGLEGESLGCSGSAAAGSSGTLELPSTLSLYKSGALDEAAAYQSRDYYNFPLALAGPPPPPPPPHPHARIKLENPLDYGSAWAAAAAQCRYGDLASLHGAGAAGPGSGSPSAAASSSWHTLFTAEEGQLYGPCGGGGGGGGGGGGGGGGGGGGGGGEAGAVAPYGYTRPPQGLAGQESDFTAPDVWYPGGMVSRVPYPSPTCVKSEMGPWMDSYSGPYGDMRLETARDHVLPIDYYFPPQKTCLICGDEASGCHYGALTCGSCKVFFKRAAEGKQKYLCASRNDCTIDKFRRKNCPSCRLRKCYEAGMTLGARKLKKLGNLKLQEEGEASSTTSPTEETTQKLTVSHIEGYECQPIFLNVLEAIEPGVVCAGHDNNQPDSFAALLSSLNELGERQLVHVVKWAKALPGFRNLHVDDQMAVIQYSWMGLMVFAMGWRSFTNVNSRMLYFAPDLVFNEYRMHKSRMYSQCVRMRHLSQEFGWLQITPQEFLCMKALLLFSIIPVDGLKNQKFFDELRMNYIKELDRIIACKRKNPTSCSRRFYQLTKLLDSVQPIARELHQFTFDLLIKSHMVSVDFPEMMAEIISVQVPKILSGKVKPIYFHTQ
# Method in brief: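 Stimulation of an AR-responsive β-lactamase reporter in GripTite HEK293 cells was measured after 16 h compound exposure at 37 °C, via CCF4 fluorescence after 2 h RT. EC50 from Hill fits, normalized to R1881 at 30 nM.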
# [12] = target: Glucocorticoid receptor (Homo sapiens) (UniProt P04150); assay: qHTS assay for small molecule agonists of glucocorticoid receptor signaling (AID 588532; active = well fitted curve in the direction sought with a large enough effect in the signal ratio, with a control signal flat; the % refers to the signal ratio); details: HeLa MMTV-bla, beta-lactamase ratio, agonist, 18 h; activation: hits give high values, percent of dexamethasone control, DMSO zero
# Sequence of Glucocorticoid receptor (Homo sapiens) (P04150 whole entry, looked up): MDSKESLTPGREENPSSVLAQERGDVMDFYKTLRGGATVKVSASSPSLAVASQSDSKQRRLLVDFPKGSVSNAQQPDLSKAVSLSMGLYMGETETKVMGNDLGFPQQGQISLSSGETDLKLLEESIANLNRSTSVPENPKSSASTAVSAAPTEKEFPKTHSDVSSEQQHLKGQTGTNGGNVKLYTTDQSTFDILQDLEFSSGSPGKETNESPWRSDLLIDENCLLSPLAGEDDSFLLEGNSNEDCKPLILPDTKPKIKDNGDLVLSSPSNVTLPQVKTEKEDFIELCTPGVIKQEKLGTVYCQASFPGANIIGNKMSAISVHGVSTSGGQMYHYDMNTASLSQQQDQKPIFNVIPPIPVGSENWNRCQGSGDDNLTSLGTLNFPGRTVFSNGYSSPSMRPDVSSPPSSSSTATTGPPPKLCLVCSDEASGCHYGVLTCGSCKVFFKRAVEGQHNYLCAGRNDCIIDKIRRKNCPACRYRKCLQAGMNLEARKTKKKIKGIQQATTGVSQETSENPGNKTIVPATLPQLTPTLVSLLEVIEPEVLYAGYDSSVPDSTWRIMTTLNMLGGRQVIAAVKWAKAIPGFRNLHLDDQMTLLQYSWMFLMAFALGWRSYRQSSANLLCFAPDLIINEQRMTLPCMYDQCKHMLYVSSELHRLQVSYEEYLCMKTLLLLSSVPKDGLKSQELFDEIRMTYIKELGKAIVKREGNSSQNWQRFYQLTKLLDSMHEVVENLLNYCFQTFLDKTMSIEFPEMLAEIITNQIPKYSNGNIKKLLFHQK
# Method in brief: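 Using MMTV-bla HeLa cells in medium with 1% stripped FBS and 25 mM HEPES, compounds were titrated and incubated overnight-length (18 h). Beta-lactamase cleavage of CCF4 was quantified by dual-emission fluorescence.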
# [13] = target: Peroxisome proliferator-activated receptor delta (Homo sapiens) (UniProt Q03181); assay: qHTS assay for small molecule agonists of peroxisome proliferator-activated receptor delta signaling (AID 588534; calls by dose curve)
# Sequence of Peroxisome proliferator-activated receptor delta (Homo sapiens) (Q03181 whole entry, looked up): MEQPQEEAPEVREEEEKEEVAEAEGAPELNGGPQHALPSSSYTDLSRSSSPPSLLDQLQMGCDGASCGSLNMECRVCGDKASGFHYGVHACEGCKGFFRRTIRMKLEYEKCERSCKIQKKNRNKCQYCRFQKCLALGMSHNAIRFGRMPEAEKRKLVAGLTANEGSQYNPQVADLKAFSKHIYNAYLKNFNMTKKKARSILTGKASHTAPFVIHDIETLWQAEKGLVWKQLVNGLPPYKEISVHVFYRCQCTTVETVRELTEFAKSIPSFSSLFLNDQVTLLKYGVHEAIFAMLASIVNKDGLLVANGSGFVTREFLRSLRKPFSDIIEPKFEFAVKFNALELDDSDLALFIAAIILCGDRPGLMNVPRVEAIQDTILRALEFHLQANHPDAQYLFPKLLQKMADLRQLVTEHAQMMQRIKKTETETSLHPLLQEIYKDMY
# Method in brief: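 Titration series tested in agonist mode on beta-lactamase reporter cells; 18 hrs at 37 C after a 5 hr pre-incubation. Readout: CCF4 fluorescence, 2 hrs RT. Hill equation gives EC50 and maximal response.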
# [14] = target: Vitamin D3 receptor (Homo sapiens) (UniProt P11473); assay: qHTS assay for small molecule antagonists of vitamin D receptor signaling (AID 588541; calls by dose curve;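 also: receptor activated by calcitriol during compound treatment; series mostly up to about 77 µM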)
# Sequence of Vitamin D3 receptor (Homo sapiens) (P11473 whole entry, looked up): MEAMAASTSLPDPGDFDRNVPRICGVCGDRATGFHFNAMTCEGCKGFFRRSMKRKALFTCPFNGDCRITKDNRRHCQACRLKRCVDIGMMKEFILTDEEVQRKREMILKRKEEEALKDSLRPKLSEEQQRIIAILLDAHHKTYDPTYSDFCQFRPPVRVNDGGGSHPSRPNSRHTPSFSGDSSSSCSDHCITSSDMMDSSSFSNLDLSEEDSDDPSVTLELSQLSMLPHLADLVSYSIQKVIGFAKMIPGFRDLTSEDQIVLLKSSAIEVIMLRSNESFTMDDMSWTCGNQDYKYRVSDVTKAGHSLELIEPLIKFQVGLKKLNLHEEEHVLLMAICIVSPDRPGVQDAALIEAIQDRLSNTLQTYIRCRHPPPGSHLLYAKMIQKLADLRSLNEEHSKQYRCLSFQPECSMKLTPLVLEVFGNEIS
# Method in brief: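 Antagonist-mode beta-lactamase reporter assay: HEK293T VDR-UAS-bla cells were exposed to titrated compound alongside 1-alpha,25-dihydroxyvitamin D3 at 3 nM final for 16 h. Values were normalized to the 50 nM agonist control and DMSO basal, with IC50 and efficacy from Hill equation fits.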
# [15] = target: Vitamin D3 receptor (Homo sapiens) (UniProt P11473); assay: qHTS assay for small molecule agonists of vitamin D receptor signaling (AID 588543; calls by dose curve)
# Method in brief: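 qHTS in agonist mode: compound titrations stimulate a VDR-driven β-lactamase reporter in HEK293T cells over 16 h at 37 °C. Response normalized to 50 nM 1α,25-dihydroxyvitamin D3 = 100%, DMSO = 0%; Hill fitting gives EC50 and maximal response.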
# [16] = target: Voltage-gated inwardly rectifying potassium channel KCNH2 (Homo sapiens) (UniProt Q12809); assay: qHTS Assay for Small Molecule Inhibitors of the Human hERG Channel Activity (AID 588834);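 also: potency is read from the fitted curve at half-maximal effect; lower thallium flux fluorescence means stronger hERG block; nearly all actives have a fitted effect of over 50% in size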
# Sequence of Voltage-gated inwardly rectifying potassium channel KCNH2 (Homo sapiens) (Q12809 whole entry, looked up): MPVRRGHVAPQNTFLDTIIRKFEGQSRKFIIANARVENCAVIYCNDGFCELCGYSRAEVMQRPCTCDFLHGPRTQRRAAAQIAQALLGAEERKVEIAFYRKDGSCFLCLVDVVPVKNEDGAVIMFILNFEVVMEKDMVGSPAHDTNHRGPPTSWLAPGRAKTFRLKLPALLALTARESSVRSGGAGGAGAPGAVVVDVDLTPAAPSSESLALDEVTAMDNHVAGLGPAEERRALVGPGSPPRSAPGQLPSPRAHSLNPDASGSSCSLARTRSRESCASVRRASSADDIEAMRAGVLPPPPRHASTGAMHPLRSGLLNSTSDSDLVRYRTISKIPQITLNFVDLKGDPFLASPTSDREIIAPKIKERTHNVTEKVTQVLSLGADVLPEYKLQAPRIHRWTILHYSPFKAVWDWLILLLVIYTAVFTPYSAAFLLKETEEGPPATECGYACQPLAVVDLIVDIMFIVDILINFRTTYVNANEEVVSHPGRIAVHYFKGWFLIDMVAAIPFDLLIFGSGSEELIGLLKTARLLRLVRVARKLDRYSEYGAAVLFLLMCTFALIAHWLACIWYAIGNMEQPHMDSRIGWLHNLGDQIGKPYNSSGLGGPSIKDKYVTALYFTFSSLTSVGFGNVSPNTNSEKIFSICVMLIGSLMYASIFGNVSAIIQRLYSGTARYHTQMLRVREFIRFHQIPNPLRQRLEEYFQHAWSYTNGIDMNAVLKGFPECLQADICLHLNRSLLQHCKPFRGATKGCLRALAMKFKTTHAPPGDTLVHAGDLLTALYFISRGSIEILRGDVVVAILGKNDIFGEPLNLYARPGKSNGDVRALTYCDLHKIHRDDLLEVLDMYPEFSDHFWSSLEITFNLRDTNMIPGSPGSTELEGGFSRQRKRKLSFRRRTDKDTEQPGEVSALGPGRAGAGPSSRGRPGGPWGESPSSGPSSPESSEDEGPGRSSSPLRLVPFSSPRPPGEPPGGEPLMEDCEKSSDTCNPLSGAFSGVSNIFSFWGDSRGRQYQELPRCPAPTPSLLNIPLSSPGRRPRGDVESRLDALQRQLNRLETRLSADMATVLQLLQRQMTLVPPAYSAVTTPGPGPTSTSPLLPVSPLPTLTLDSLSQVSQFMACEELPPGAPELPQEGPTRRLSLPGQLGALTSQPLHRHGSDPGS
# Method in brief: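 Cells were infected with hERG-BacMam virus for 4 hrs at room temperature, grown overnight, then seeded at 2000/well. After dye loading and roughly 10 min compound treatment, thallium influx was triggered and fluorescence recorded.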
# [17] = qHTS assay for small molecule activators of the p53 signaling pathway (AID 651743; active = well fitted activation curve with a large enough effect in the signal ratio, not every such curve was filed as active; the % refers to the signal ratio; also: series mostly up to about 92 µM); details: HCT-116 p53RE-bla, beta-lactamase FRET ratio, 16 h; activation: hits give high values
# Method in brief: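 A beta-lactamase reporter under p53 response element control, stably carried by HCT-116 cells, reported pathway activation. Test compounds were applied for 16 hours at 37 C, and fluorescence was measured 2 hours after adding the B/G FRET substrate.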
# [18] = qHTS assay for small molecule disruptors of the mitochondrial membrane potential - 5 hr assay (AID 651755; calls by dose curve; also: nearly all actives have a fitted effect of over 40% in size)
# Method in brief: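 Membrane-potential dye readout: red aggregate (540 ex/590 em) versus green monomer (490 ex/535 em) fluorescence after 30 min dye loading, following 5 hr compound exposure at 37C of overnight-plated HepG2 cells.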
# [19] = qHTS assay to identify small molecules that stimulate interleukin-8 (IL-8) secretion (AID 651758; active = well fitted activation curve with a large enough effect in the signal ratio; the % refers to the signal ratio; also: potency is read from the fitted curve at half-maximal effect)
# Method in brief: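 Secreted IL-8 measured homogeneously by TR-FRET (two labelled anti-IL-8 antibodies, 1-3 h at room temperature) after a 16 h, 37 C compound treatment of THP-1 cells at 2000 cells/well.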
# [20] = target: Nuclear receptor ROR-gamma (Homo sapiens) (UniProt P51449); assay: qHTS assay for small molecule antagonists of the retinoid-related orphan receptor gamma (ROR-gamma) signaling pathway (AID 651802); also: potency is read from the fitted curve at half-maximal effect; nearly all actives have a fitted effect of over 60% in size
# Sequence of Nuclear receptor ROR-gamma (Homo sapiens) (P51449 whole entry, looked up): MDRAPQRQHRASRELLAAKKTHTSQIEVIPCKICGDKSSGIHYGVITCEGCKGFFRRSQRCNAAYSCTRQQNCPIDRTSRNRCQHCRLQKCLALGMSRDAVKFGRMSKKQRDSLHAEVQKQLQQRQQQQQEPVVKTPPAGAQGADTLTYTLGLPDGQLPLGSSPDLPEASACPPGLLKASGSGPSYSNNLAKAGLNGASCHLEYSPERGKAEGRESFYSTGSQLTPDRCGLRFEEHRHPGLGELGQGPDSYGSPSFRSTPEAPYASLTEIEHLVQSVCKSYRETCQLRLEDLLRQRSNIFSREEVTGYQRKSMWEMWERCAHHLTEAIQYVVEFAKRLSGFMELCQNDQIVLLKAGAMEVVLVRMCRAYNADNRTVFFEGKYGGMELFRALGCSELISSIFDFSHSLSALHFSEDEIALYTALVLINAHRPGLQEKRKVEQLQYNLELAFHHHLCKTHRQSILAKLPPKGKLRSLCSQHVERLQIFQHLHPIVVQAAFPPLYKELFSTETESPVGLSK
# Method in brief: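 Luciferase read-out: ONE-Glo luminescence after 30 min at room temperature, following 16hr doxycycline induction at 37C, 5% CO2 of CHO cells with TET-inducible ROR and RORE-LUC reporter; decreased luminescence = reduced reporter activity.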
# [21] = qHTS assay for small molecule agonists of the antioxidant response element (ARE) signaling pathway measured by Nrf2-dependant transcriptional activity (AID 720636; active = well fitted curve in the direction sought with a large enough effect in the repeat runs; an effect the other way counts as inactive or inconclusive;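 also: HepG2 cells with an ARE-driven luciferase reporter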)
# Method in brief: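 HepG2 ARE-luc reporter line, 1% dialyzed FBS; 6 hr attachment at 37 C, compound pinned in, 16 hr at 37 C/5% CO2; ONE-Glo, 30 min RT, luminescence read.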
# [22] = qHTS assay for small molecule antagonists of the retinoid-related orphan receptor gamma (ROR-gamma) signaling pathway - cell viability counter screen (AID 720652; active = well fitted curve in the direction sought with a large enough effect in the repeat runs; an effect the other way counts as inactive or inconclusive;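 also: potency is read from the fitted curve at half-maximal effect; compound exposure lasted 16 hr before ATP read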)
# Method in brief: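 CHO RORE-LUC/TET-ROR line, 1,000 cells/well, 37 C 5% CO2 5 hr; cpd or DMSO + doxycycline induction, 16 hr. CellTiter-Glo, 30 min RT, luminescence = ATP content.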
# [23] = qHTS assay for cell viability of the p53RE-bla HCT-116 cell line (AID 743292)
# Method in brief: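 Luminescent ATP quantitation (CellTiter-Glo) served as the viability read-out; reagent was added after 16 h compound exposure at 37 C and read after 30 min at room temperature. Cells: p53RE-bla HCT-116, 4,000 per well.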
smiles,measurement,setting,value
ClC1=C(Cl)C2(Cl)C3C(Cl)C(Cl)CC3C1(Cl)C2(Cl)Cl (stereo not drawn),Potency,[1],inactive
same,Potency,[2],inactive
same,Potency,[3],inactive
same,Potency,[4],inactive
same,Potency,[5],inactive
same,Potency,[6],inactive
same,Potency,[7],inactive
same,Potency,[8],inactive
same,Potency,[9],inactive
same,Potency,[10],inactive
same,activation,[11],-9.52%
same,activation,[12],17.3%
same,outcome,[13],inactive
same,Potency,[14],inactive
same,outcome,[15],inactive
same,Potency,[16],35.5 µM (active)
same,activation,[17],0.792%
same,Potency,[18],inactive
same,Potency,[19],42.2 µM (active)
same,Potency,[20],37.6 µM (active)
same,Potency,[21],inactive
same,Potency,[22],66.8 µM (active)
same,Potency,[23],50.1 µM (active)
